Test results taken from PubChem BioAssay.
Where “and” joins values, the source holds several entries; their conditions need not be identical. Equal entries are not always repeated. Calls of active or inactive are those of the source. The rule behind the calls is not given here.

Test: growth inhibition, single agents and combos, ICB984, cell-based, cisplatin or BGB combos, synergistic combos for chromothripsis tumors (AID 1671451);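 note: cells exposed for 96 hours before readout; 0% = vehicle DMSO and 100% = killing by high DMSO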
Conditions: ICB984 medulloblastoma cells, drug combinations, BGB IC40 combo, at 0.005 µM, stronger effect = higher value

Row | SMILES | inhibition
1 | Cc1c(N)nc(C(CC(N)=O)NCC(N)C(N)=O)nc1C(=O)NC(C(=O)NC(C)C(O)C(C)C(=O)NC(C(=O)NCCc1nc(-c2nc(C(=O)NCCC[S+](C)C)cs2)cs1)C(C)O)C(O[C@@H]1O[C@@H](CO)[C@@H](O)[C@H](O)[C@@H]1O[C@H]1O[C@H](CO)[C@@H](O)[C@H](OC(N)=O)[C@@H]1O)c1cnc[nH]1 (stereo not given in full) | -5.04% and -17.2%
2 | O=c1[nH]c(=O)n(C2OC(CO)C(O)C2O)cc1F (stereo not given) | 32%
3 | O=P(O)(NCCCl)NCCCl | -58.7%
4 | CC1(C)C(C(=O)Nc2ccc(S(=O)(=O)c3ccc(NC(=O)C4C(C)(C)C4(C)C)cc3)cc2)C1(C)C | -21.6%
5 | CCC1(O)C(=O)OCc2c1cc1n(c2=O)Cc2cc3ccccc3nc2-1 (stereo not given) | 10.1% and 28.9%
6 | NC(Cc1ccc(N(CCCl)CCCl)cc1)C(=O)O (stereo not given) | -22.4%
7 | COc1cc([C@@H]2c3cc4c(cc3[C@H](O)[C@H]3COC(=O)[C@H]23)OCO4)cc(OC)c1O | 1.81% and -7.75%
8 | COc1cc(C2c3cc4c(cc3C(O)C3COC(=O)C23)OCO4)cc(OC)c1OC (stereo not given) | 19.6%

Same assay, conditions: ICB984 medulloblastoma cells, drug combinations, BGB IC40 combo, at 0.05 µM, stronger effect = higher value

Row | SMILES | inhibition
9 | Cc1c(N)nc(C(CC(N)=O)NCC(N)C(N)=O)nc1C(=O)NC(C(=O)NC(C)C(O)C(C)C(=O)NC(C(=O)NCCc1nc(-c2nc(C(=O)NCCC[S+](C)C)cs2)cs1)C(C)O)C(O[C@@H]1O[C@@H](CO)[C@@H](O)[C@H](O)[C@@H]1O[C@H]1O[C@H](CO)[C@@H](O)[C@H](OC(N)=O)[C@@H]1O)c1cnc[nH]1 (stereo not given in full) | 2.59% and -11.2%
10 | O=c1[nH]c(=O)n(C2OC(CO)C(O)C2O)cc1F (stereo not given) | 86.4%
11 | O=P(O)(NCCCl)NCCCl | -40.4%
12 | CC1(C)C(C(=O)Nc2ccc(S(=O)(=O)c3ccc(NC(=O)C4C(C)(C)C4(C)C)cc3)cc2)C1(C)C | 0.527%
13 | CCC1(O)C(=O)OCc2c1cc1n(c2=O)Cc2cc3ccccc3nc2-1 (stereo not given) | 90.9% and 90.2%
14 | NC(Cc1ccc(N(CCCl)CCCl)cc1)C(=O)O (stereo not given) | 14.2%
15 | COc1cc([C@@H]2c3cc4c(cc3[C@H](O)[C@H]3COC(=O)[C@H]23)OCO4)cc(OC)c1O | 4.84% and 20.6%
16 | COc1cc(C2c3cc4c(cc3C(O)C3COC(=O)C23)OCO4)cc(OC)c1OC (stereo not given) | 10.9%

Same assay, conditions: ICB984 medulloblastoma cells, drug combinations, at 0.5 µM, stronger effect = higher value

Row | SMILES | inhibition
17 | Cc1c(N)nc(C(CC(N)=O)NCC(N)C(N)=O)nc1C(=O)NC(C(=O)NC(C)C(O)C(C)C(=O)NC(C(=O)NCCc1nc(-c2nc(C(=O)NCCC[S+](C)C)cs2)cs1)C(C)O)C(O[C@@H]1O[C@@H](CO)[C@@H](O)[C@H](O)[C@@H]1O[C@H]1O[C@H](CO)[C@@H](O)[C@H](OC(N)=O)[C@@H]1O)c1cnc[nH]1 (stereo not given in full) | -18.3% (inactive) and -34.3% (inactive)
18 | O=c1[nH]c(=O)n(C2OC(CO)C(O)C2O)cc1F (stereo not given) | -9.47% (inactive)
19 | O=P(O)(NCCCl)NCCCl | -24.2% (inactive)
20 | CC1(C)C(C(=O)Nc2ccc(S(=O)(=O)c3ccc(NC(=O)C4C(C)(C)C4(C)C)cc3)cc2)C1(C)C | -22.6% (inactive)
21 | CCC1(O)C(=O)OCc2c1cc1n(c2=O)Cc2cc3ccccc3nc2-1 (stereo not given) | 0.67% (inactive) and -18.7% (inactive)
22 | NC(Cc1ccc(N(CCCl)CCCl)cc1)C(=O)O (stereo not given) | -37% (inactive)
23 | COc1cc([C@@H]2c3cc4c(cc3[C@H](O)[C@H]3COC(=O)[C@H]23)OCO4)cc(OC)c1O | -16.8% (inactive) and -20% (inactive)
24 | COc1cc(C2c3cc4c(cc3C(O)C3COC(=O)C23)OCO4)cc(OC)c1OC (stereo not given) | -21.6% (inactive)

Same assay, conditions: ICB984 medulloblastoma cells, drug combinations, cisplatin combo, at 0.05 µM, stronger effect = higher value

Row | SMILES | inhibition
25 | Cc1c(N)nc(C(CC(N)=O)NCC(N)C(N)=O)nc1C(=O)NC(C(=O)NC(C)C(O)C(C)C(=O)NC(C(=O)NCCc1nc(-c2nc(C(=O)NCCC[S+](C)C)cs2)cs1)C(C)O)C(O[C@@H]1O[C@@H](CO)[C@@H](O)[C@H](O)[C@@H]1O[C@H]1O[C@H](CO)[C@@H](O)[C@H](OC(N)=O)[C@@H]1O)c1cnc[nH]1 (stereo not given in full) | -0.135% and -15.2%
26 | O=c1[nH]c(=O)n(C2OC(CO)C(O)C2O)cc1F (stereo not given) | 86.4%
27 | O=P(O)(NCCCl)NCCCl | -45.9%
28 | CC1(C)C(C(=O)Nc2ccc(S(=O)(=O)c3ccc(NC(=O)C4C(C)(C)C4(C)C)cc3)cc2)C1(C)C | -4.5%
29 | CCC1(O)C(=O)OCc2c1cc1n(c2=O)Cc2cc3ccccc3nc2-1 (stereo not given) | 90.9% and 89.8%
30 | NC(Cc1ccc(N(CCCl)CCCl)cc1)C(=O)O (stereo not given) | 11.8%
31 | COc1cc([C@@H]2c3cc4c(cc3[C@H](O)[C@H]3COC(=O)[C@H]23)OCO4)cc(OC)c1O | 1.07% and 20.6%
32 | COc1cc(C2c3cc4c(cc3C(O)C3COC(=O)C23)OCO4)cc(OC)c1OC (stereo not given) | 7.4%

Same assay, conditions: ICB984 medulloblastoma cells, drug combinations, cisplatin combo, at 0.5 µM, stronger effect = higher value

Row | SMILES | inhibition
33 | Cc1c(N)nc(C(CC(N)=O)NCC(N)C(N)=O)nc1C(=O)NC(C(=O)NC(C)C(O)C(C)C(=O)NC(C(=O)NCCc1nc(-c2nc(C(=O)NCCC[S+](C)C)cs2)cs1)C(C)O)C(O[C@@H]1O[C@@H](CO)[C@@H](O)[C@H](O)[C@@H]1O[C@H]1O[C@H](CO)[C@@H](O)[C@H](OC(N)=O)[C@@H]1O)c1cnc[nH]1 (stereo not given in full) | -22.6% and -41.3%
34 | O=c1[nH]c(=O)n(C2OC(CO)C(O)C2O)cc1F (stereo not given) | -24.4%
35 | O=P(O)(NCCCl)NCCCl | -25.8%
36 | CC1(C)C(C(=O)Nc2ccc(S(=O)(=O)c3ccc(NC(=O)C4C(C)(C)C4(C)C)cc3)cc2)C1(C)C | -42.3%
37 | CCC1(O)C(=O)OCc2c1cc1n(c2=O)Cc2cc3ccccc3nc2-1 (stereo not given) | 8.68% and -15.9%
38 | NC(Cc1ccc(N(CCCl)CCCl)cc1)C(=O)O (stereo not given) | -52.6%
39 | COc1cc([C@@H]2c3cc4c(cc3[C@H](O)[C@H]3COC(=O)[C@H]23)OCO4)cc(OC)c1O | -39.6% and -30.5%
40 | COc1cc(C2c3cc4c(cc3C(O)C3COC(=O)C23)OCO4)cc(OC)c1OC (stereo not given) | -22.1%
